Source: PubChem BioAssay (NCATS)
Inconclusive results are not listed. Active and inactive are the calls of the source. The call rests on the fitted dose curve; in most records, active means well fitted cell-killing curve with a large enough effect; inconclusive means small, poorly fitted or top-dose-only effect, or effect the other way; inactive means no such curve, though single readings can be large or run the other way.

Tests used:
[1] = Quantitative High-Throughput drug screen in 47 multiple myeloma cell lines against the NCATS MIPE library collection: KMS28PE_JCRB cell viability assay (AID 1918983); further: nearly all actives have a fitted effect of over 35% in size; further: potency means the concentration at half of the fitted maximal effect
Procedure, shortened: (§1)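 500 cells/well; MIPE 4.0 drugs pin-transferred; 48 h, 37C, 5% CO2. CellTiter-Glo, 5 min RT, luminescence. Controls: DMSO 100%, media 0%.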

[2] = Quantitative High-Throughput drug screen in 47 multiple myeloma cell lines against the NCATS MIPE library collection: L363_DSMZ cell viability assay (AID 1918984); further: nearly all actives have a fitted effect of over 40% in size; further: potency means the concentration at half of the fitted maximal effect
Procedure, shortened: as §1

[3] = Quantitative High-Throughput drug screen in 47 multiple myeloma cell lines against the NCATS MIPE library collection: KMS34_JCRB cell viability assay (AID 1918985); further: nearly all actives have a fitted effect of over 40% in size; further: potency means the concentration at half of the fitted maximal effect
Procedure, shortened: as §1

[4] = Quantitative High-Throughput drug screen in 47 multiple myeloma cell lines against the NCATS MIPE library collection: OCIMY7_PLB cell viability assay (AID 1918987); settings: OCI-MY7 myeloma viability, CellTiter-Glo ATP, 48 h; viability (% of DMSO): at 45.8 µM (top of the series); further: potency means the concentration at half of the fitted maximal effect; nearly all actives have a fitted effect of over 65% in size
Procedure, shortened: as §1

[5] = Quantitative High-Throughput drug screen in 47 multiple myeloma cell lines against the NCATS MIPE library collection: OCIMY5_PLB cell viability assay (AID 1918988); further: nearly all actives have a fitted effect of over 65% in size; further: potency means the concentration at half of the fitted maximal effect
Procedure, shortened: as §1

[6] = Quantitative High-Throughput drug screen in 47 multiple myeloma cell lines against the NCATS MIPE library collection: OPM1_PLB cell viability assay (AID 1918989); further: nearly all actives have a fitted effect of over 40% in size; further: potency means the concentration at half of the fitted maximal effect
Procedure, shortened: as §1

[7] = Quantitative High-Throughput drug screen in 47 multiple myeloma cell lines against the NCATS MIPE library collection: SKMM1_PLB cell viability assay (AID 1919863); settings: SKMM1 myeloma viability, CellTiter-Glo ATP, 48 h; viability: stronger effect = lower value; further: nearly all actives have a fitted effect of over 35% in size; further: potency means the concentration at half of the fitted maximal effect
Procedure, shortened: as §1

[8] = Quantitative High-Throughput drug screen in 47 multiple myeloma cell lines against the NCATS MIPE library collection: OPM2_DSMZ cell viability assay (AID 1919872); further: nearly all actives have a fitted effect of over 30% in size; further: potency means the concentration at half of the fitted maximal effect
Procedure, shortened: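 CellTiter-Glo ATP luminescence gave viability after 48 h compound treatment at 37C of 500 multiple myeloma cells per well. Normalisation used DMSO-only wells as 100% and media-only wells as 0% viability; primary qHTS of approved and investigational drugs.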

[9] = Quantitative High-Throughput drug screen in 47 multiple myeloma cell lines against the NCATS MIPE library collection: KMS11_JCRBsus cell viability assay (AID 1919873); further: nearly all actives have a fitted effect of over 50% in size; further: potency means the concentration at half of the fitted maximal effect
Procedure, shortened: as §1

[10] = Quantitative High-Throughput drug screen in 47 multiple myeloma cell lines against the NCATS MIPE library collection: KMS28BM_JCRB cell viability assay (AID 1919874); further: nearly all actives have a fitted effect of over 35% in size; further: potency means the concentration at half of the fitted maximal effect
Procedure, shortened: as §1

[11] = Quantitative High-Throughput drug screen in 47 multiple myeloma cell lines against the NCATS MIPE library collection: LP1_DSMZ cell viability assay (AID 1918982); further: nearly all actives have a fitted effect of over 35% in size
Procedure, shortened: as §1

[12] = Quantitative High-Throughput drug screen in 47 multiple myeloma cell lines against the NCATS MIPE library collection: U266_ATCC cell viability assay (AID 1919864); further: nearly all actives have a fitted effect of over 35% in size; further: potency means the concentration at half of the fitted maximal effect
Procedure, shortened: as §1

[13] = Quantitative High-Throughput drug screen in 47 multiple myeloma cell lines against the NCATS MIPE library collection: XG6_PLB cell viability assay (AID 1919865); further: nearly all actives have a fitted effect of over 40% in size; further: potency means the concentration at half of the fitted maximal effect
Procedure, shortened: as §1

[14] = Quantitative High-Throughput drug screen in 47 multiple myeloma cell lines against the NCATS MIPE library collection: PE2_PLB cell viability assay (AID 1919869); further: nearly all actives have a fitted effect of over 35% in size; further: potency means the concentration at half of the fitted maximal effect
Procedure, shortened: as §1

[15] = Quantitative High-Throughput drug screen in 47 multiple myeloma cell lines against the NCATS MIPE library collection: PCM6_Riken cell viability assay (AID 1919870); further: nearly all actives have a fitted effect of over 30% in size; further: potency means the concentration at half of the fitted maximal effect
Procedure, shortened: as §1

[16] = Quantitative High-Throughput drug screen in 47 multiple myeloma cell lines against the NCATS MIPE library collection: VP6_DJ cell viability assay (AID 1919867); further: nearly all actives have a fitted effect of over 40% in size; further: potency means the concentration at half of the fitted maximal effect
Procedure, shortened: as §1

[17] = Quantitative High-Throughput drug screen in 47 multiple myeloma cell lines against the NCATS MIPE library collection: UTMC2_PLB cell viability assay (AID 1919868); settings: CellTiter-Glo ATP luminescence, 48 h; viability (% of DMSO control): at 45.8 µM (top of the series); further: nearly all actives have a fitted effect of over 55% in size; further: potency means the concentration at half of the fitted maximal effect
Procedure, shortened: as §1

[18] = Quantitative High-Throughput drug screen in 47 multiple myeloma cell lines against the NCATS MIPE library collection: RPMI8226_ATCC cell viability assay (AID 1919871); further: nearly all actives have a fitted effect of over 30% in size; further: potency means the concentration at half of the fitted maximal effect
Procedure, shortened: as §1

[19] = Quantitative High-Throughput drug screen in 47 multiple myeloma cell lines against the NCATS MIPE library collection: XG1_PLB cell viability assay (AID 1919866); further: nearly all actives have a fitted effect of over 35% in size; further: potency means the concentration at half of the fitted maximal effect
Procedure, shortened: as §1

Oc1ccc([C@@H]2Oc3ccc(O)cc3[C@@H]3CCC[C@@H]32)cc1
active: Potency [1] 23.5 µM | Potency [3] 23.5 µM | Potency [4] 1.18 µM | Potency [5] 14.8 µM | Potency [6] 16.6 µM | Potency [7] 10.5 µM | Potency [8] 33.2 µM | Potency [9] 7.43 µM | Potency [10] 14.8 µM
inactive: Potency [2]

Cn1cnc2c(F)c(Nc3ccc(Br)cc3F)c(C(=O)NOCCO)cc21
active: Potency [13] 13.2 nM | Potency [14] 0.0743 µM
inactive: Potency [11] | Potency [1] | Potency [5] | Potency [6] | viability [7] 115% | Potency [12] | Potency [15] | Potency [9] | Potency [10]

O=C(Nc1nnc(-c2ccco2)o1)c1cc(-c2ccccc2)nc2ccccc12
inactive: Potency [8]
active: Potency [4] 16.6 µM | Potency [5] 18.7 µM | Potency [13] 4180 nM | Potency [16] 14.8 µM | Potency [17] 14.8 µM | Potency [14] 18.7 µM | Potency [15] 18.7 µM | Potency [18] 13.2 µM

COc1cc2ncnc(Nc3cccc(Br)c3)c2cc1OC
active: Potency [1] 2.96 µM | Potency [4] 0.0372 µM | Potency [5] 0.0118 µM | Potency [6] 7.43 µM | Potency [13] 11.8 nM | Potency [19] 0.0372 µM | Potency [16] 0.743 µM | Potency [14] 5.9 µM
inactive: Potency [12]

CCCCCN=C(N)NN=Cc1c[nH]c2ccc(OC)cc12
active: Potency [1] 10.5 µM | Potency [2] 2.09 µM | Potency [3] 7.43 µM | Potency [4] 2.96 µM | Potency [5] 3.72 µM | Potency [6] 11.8 µM | Potency [7] 0.296 µM | Potency [19] 2.35 µM | Potency [14] 4.18 µM | Potency [8] 10.5 µM | Potency [9] 2.64 µM

CC(=O)NC(CS)C(=O)O (centres undefined)
inactive: Potency [11] | Potency [3] | Potency [6] | Potency [13] | Potency [19] | Potency [16] | Potency [14] | Potency [15] | Potency [18] | Potency [10]

C#Cc1cccc(Nc2ncnc3cc(OCCOC)c(OCCO)cc23)c1
active: Potency [1] 18.7 µM | Potency [2] 0.372 µM | Potency [4] 1.87 µM | Potency [5] 3.32 µM | Potency [6] 13.2 µM | Potency [12] 16.6 µM | Potency [14] 1.05 µM | Potency [9] 8.33 µM | Potency [10] 8.33 µM

CC(C(C)N1CC(=O)NC(=O)C1)N1CC(=O)NC(=O)C1 (centres undefined)
active: Potency [17] 0.526 µM
inactive: Potency [1] | viability [7] 134% | Potency [13] | Potency [19] | Potency [16] | Potency [14] | Potency [15] | Potency [18] | Potency [8] | Potency [9] | Potency [10]

CC1(C)[C@H](O[C@H]2O[C@H](C(=O)O)[C@@H](O)[C@H](O)[C@H]2O[C@@H]2O[C@H](C(=O)O)[C@@H](O)[C@H](O)[C@H]2O)CC[C@@]2(C)[C@H]1CC[C@]1(C)[C@H]2C(=O)C=C2[C@H]3C[C@@](C)(C(=O)O)CC[C@]3(C)CC[C@]21C
inactive: Potency [1] | Potency [3] | viability [7] 142% | Potency [13] | Potency [19] | Potency [16] | Potency [14] | Potency [15] | Potency [8] | Potency [10]

CN(C)CC[C@H](c1ccc(Cl)cc1)c1ccccn1
active: Potency [19] 6.62 µM
inactive: Potency [11] | Potency [3] | Potency [17] | Potency [14] | Potency [15] | Potency [8]

Cn1c(Nc2ccc(C(F)(F)F)cc2)nc2cc(Oc3ccnc(-c4ncc(C(F)(F)F)[nH]4)c3)ccc21
active: Potency [1] 23.5 µM | Potency [2] 16.6 µM | Potency [4] 3.72 µM | Potency [6] 16.6 µM | Potency [7] 20.9 µM | Potency [12] 6.62 µM | Potency [13] 5900 nM | Potency [16] 13.2 µM | Potency [17] 16.6 µM | Potency [14] 16.6 µM | Potency [15] 1.87 µM | Potency [18] 16.6 µM

NC1=N[C@H]2[C@H](CS[C@H]2CCCCC(=O)O)N1
inactive: Potency [11] | Potency [2] | Potency [3] | Potency [5] | Potency [12] | Potency [13] | Potency [19] | Potency [16] | Potency [17] | Potency [14] | Potency [15] | Potency [8] | Potency [9] | Potency [10]
